We go through 21 compounds from PubChem BioAssay (NCATS).

The source made the active and inactive calls. A call without a number means that no potency is given here. Calls follow the shape of the dose curve; as a rule, active = well fitted activation curve with a large enough effect; inconclusive = small, poorly fitted or top-dose-only effect; inactive = flat fitted curve, though single readings scatter. Numbered stars: 1 amine (or outer) side, 2 acyl side, 3 side chain; on linkers, the order of the positions; unused ones are H or OH. Bridge positions count the residues as written; N and C are the ends. Square brackets hold non-standard residues; d marks the D form. Peptide text beside a SMILES is read from it. I, II: the chains in the order shown. Actinocin(9to1) = Cc1c2oc3c(C)ccc(C(=O)[*:1])c3nc-2c(C(=O)[*:2])c(N)c1=O; NMeV = CN[C@H](C(=O)O)C(C)C; Sar = CNCC(=O)O
Potency is read from the fitted curve at half-maximal effect.

This test is described as follows: Cellular Toxicity (caspase-3) HepG2 (AID 654).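 As to caspase-3 activation: cells exposed to compound for 16 hours before reading.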 Particulars: HepG2 caspase-3 activation, luminescence; series mostly up to 92.2 µM. An excerpt:
NIH Chemical Genomics Center [NCGC]
NIH Molecular Libraries Screening Centers Network [MLSCN]
National Institutes of Environmental Health Sciences [NIEHS]
National Toxicology Program [NTP]
We have developed a 1536-well cell-based assay for quantitative high throughput screening (qHTS) against a number of cell lines to determine in vitro caspase 3/7 of small molecules. This particular assay uses the HepG2 cell line which is derived from human hepatocellular carcinoma.
NCGC Assay Protocol Summary:
The Caspase-Glo 3/7 assay (Promega) is a homogeneous method to measure caspase-3 and caspase-7 activities in cultured cells. The quantitation of caspase 3/7 activity is based on the cleavage of a peptide-aminoluciferin substrate. After caspase cleaves the substrate the free aminoluciferin is liberated and serves as the substrate of luciferase, which generates the light. The luminescent signal is proportional to amount of caspase 3/7 activity present.
Using the Caspase-Glo 3/7 assay, the amount of caspase 3/7 activity was measured in the HepG2 cell line with complete culture medium following compound treatment for 16 hours. The assay was performed in opaque white 1536-well plates. In the screen, tamoxifen and doxorubicin were used as positive controls. Library compounds were measured for their ability to cause the activation of caspase 3/7 in the cell line, as reflected by an increase in luminescence signal, in a concentration-dependent manner. Data were normalized to the controls for basal activity (DMSO only) and 100% stimulation (100 uM tamoxifen). AC50 values were determined from concentration-response data modeled with the standard Hill equation.
qHTS protocol for caspase 3/7 assay in HepG2 cells
[Step] [Parameter] [Value] [Description]
1. Reagent; 5 uL; 1500 HepG2 cells/well
2. Time; 5 hr; 37 °C incubation
4. Controls; 23 nL; Tamoxifen 0.23 uM to 100 uM & Doxorubicin 7.0 pM to 100 uM
5. Time; 16 hr; 37 °C incubation
6. Reagent; 5 uL; Caspase-Glo 3/7 reagent
7. Time; 20 min; Room Temperature
8. Detection; Luminescence; Viewlux plate reader
Keywords: caspase 3/7, apoptosis, HepG2 cell line, luminescence, NTPHTS, NTPHTS_NCGC, NIEHS, EPA, DSSTox, MLSMR, MLSCN, NIH Roadmap, qHTS, NCGC
As to `Oc1ccc(Cl)cc1Sc1cc(Cl)ccc1O`, the Potency result was “inactive”.
To `CC(=O)O[C@]1(C(C)=O)CC[C@H]2[C@@H]3C[C@H](C)C4=CC(=O)CC[C@]4(C)[C@H]3CC[C@@]21C` belongs “inactive”; to `O=C(O)CCCCC(=O)O`, “inactive”.
As for `CN(C)/N=N/c1nc[nH]c1C(N)=O`, the Potency result was “inactive”.
To `CCCCCCc1ccc(O)cc1O` belongs “inactive”; to `Oc1c(Cl)cc(Cl)cc1Sc1cc(Cl)cc(Cl)c1O`, “inactive”.
To `CC(O)C(=O)O` (stereo unspecified) belongs “inactive”; to `O=c1ccc2ccccc2o1`, “inactive”.
To `CC(=O)Oc1ccc(C(c2ccc(OC(C)=O)cc2)c2ccccn2)cc1` belongs “inactive”.
Take `C=C(CC)C(=O)c1ccc(OCC(=O)O)c(Cl)c1Cl`: the Potency result was “inactive”.
For `Oc1c(I)cc(Cl)c2cccnc12`, the Potency entry was “inactive”.
With `COC1=CC(=O)C[C@@H](C)[C@]12Oc1c(Cl)c(OC)cc(OC)c1C2=O`, the Potency result was “inactive”.
Consider `Oc1ccc(O)cc1`, for which the Potency entry is “inactive”.
In the case of `CC(C)(C)CC(C)(C)c1ccc(OCCOCC[N+](C)(C)Cc2ccccc2)cc1`, the Potency was 50.1 µM (active).
In the case of `CC/C(=C(/CC)c1ccc(O)cc1)c1ccc(O)cc1`, the Potency result was “inactive”.
To `C=CCc1ccc(O)c(OC)c1` belongs “inactive”.
To `Cc1c2oc3c(C)ccc(C(=O)N[C@@H]4C(=O)N[C@H](C(C)C)C(=O)N5CCC[C@H]5C(=O)N(C)CC(=O)N(C)[C@@H](C(C)C)C(=O)O[C@@H]4C)c3nc-2c(C(=O)N[C@@H]2C(=O)N[C@H](C(C)C)C(=O)N3CCC[C@H]3C(=O)N(C)CC(=O)N(C)[C@@H](C(C)C)C(=O)O[C@@H]2C)c(N)c1=O` (I: T[dV]P[Sar][NMeV] / II: T[dV]P[Sar][NMeV]; ester I:1-I:C, II:1-II:C; linker I:N-II:N via Actinocin(9to1)) belongs “inactive”.
To `C[C@]12CC[C@@H]3c4ccc(O)cc4CC[C@H]3[C@@H]1CC[C@@H]2O` belongs “inactive”; to `Nc1ccc(C(=O)O)cc1`, “inactive”.
For `O=C1OC(c2ccc(O)cc2)(c2ccc(O)cc2)c2ccccc21`, the Potency entry is “inactive”.
To `NC(=NCCCCCCN=C(N)/N=C(\N)Nc1ccc(Cl)cc1)/N=C(\N)Nc1ccc(Cl)cc1` belongs “inactive”.
